Holding throughout (settings): mRNA level, 48 h; actives raise or lower the signal
Read-out in experiment [1]: solute carrier (SLC22A1), SLC22A1 (gene 6580)
In words: LTEA_HepaRG_SLC22A1: Life Technologies and Expression Analysis (LTEA) Assay for solute carrier (SLC22A1) using HepaRG (AID 2283524). The method in brief: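 qRT-PCR readout (TaqMan, Fluidigm arrays) of SLC22A1 transcript, normalized to three housekeeping genes; bidirectional curve fit relative to 0.5% DMSO vehicle. Differentiated human HepaRG cells, 48 h chemical exposure, top concentration 100 uM, half-log steps, eight points.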

Read-out in experiment [2]: Pyruvate Dehydrogenase Kinase 4 (PDK4), PDK4 (gene 5166)
Briefly: LTEA_HepaRG_PDK4: Life Technologies and Expression Analysis (LTEA) Assay for Pyruvate Dehydrogenase Kinase 4 (PDK4) using HepaRG (AID 2283525). The method in brief: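 HepaRG (human liver line), 48 h chemical exposure, 8-pt half-log CRC top 100 uM, 0.5% DMSO vehicle, duplicates. Readout: TaqMan qRT-PCR of PDK4 mRNA, housekeeping-normalized; gain/loss fit relative to DMSO baseline.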

Read-out in experiment [3]: NAD(P)H dehydrogenase [quinone] 1 (NQO1), NQO1 (gene 1728)
Briefly: LTEA_HepaRG_NQO1: Life Technologies and Expression Analysis (LTEA) Assay for NAD(P)H dehydrogenase [quinone] 1 (NQO1) using HepaRG (AID 2283526). The method in brief: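 In this assay, gene expression is read by qRT-PCR after 48 h exposure of HepaRG cells to eight concentrations (max 100 uM, half-log) in 0.5% DMSO. Each chemical runs in duplicate, and activity is scored relative to vehicle.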

Read-out in experiment [4]: Nuclear factor erythroid 2-related factor 2 (Homo sapiens) (UniProt Q16236)
Briefly: LTEA_HepaRG_NFE2L2: Life Technologies and Expression Analysis (LTEA) Assay for Nuclear factor erythroid 2-related factor 2 (NFE2L2) Transcription Factor using HepaRG (AID 2283527).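 On outcome: TaqMan qRT-PCR transcript level normalised to ACTB GAPDH and POLR2A housekeeping genes.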 The method in brief:
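HepaRG, 48 h dosing, 8-pt half-log series from 100 uM in 0.5% DMSO, duplicates. Read-out: NFE2L2 mRNA by qRT-PCR (ACTB/GAPDH/POLR2A normalization). Bidirectional curve fit vs DMSO baseline.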

Read-out in experiment [5]: succinate dehydrogenase complex iron sulfur subunit B (SDHB), SDHB (gene 6390)
In words: LTEA_HepaRG_SDHB: Life Technologies and Expression Analysis (LTEA) Assay for succinate dehydrogenase complex iron sulfur subunit B (SDHB) using HepaRG (AID 2283528). The method in brief:
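Readout is SDHB transcript level by qRT-PCR, normalised to three housekeeping genes and fitted bidirectionally against 0.5% DMSO vehicle. Human HepaRG cells were treated for 48 h at up to 100 uM.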

Read-out in experiment [6]: Signal transducer and activator of transcription 3 (Homo sapiens) (UniProt P40763)
Briefly: LTEA_HepaRG_STAT3: Life Technologies and Expression Analysis (LTEA) Assay for Signal transducer and activator of transcription (STAT3) using HepaRG (AID 2283529). The method in brief:
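HepaRG, 48 h exposure, 8-pt half-log series (top 100 uM), 0.5% DMSO vehicle, duplicates. Readout: STAT3 transcript by Fluidigm qRT-PCR, housekeeping-normalized; bidirectional fit vs DMSO baseline.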

Read-out in experiment [7]: solute carrier (SLCO1B1), SLCO1B1 (gene 10599)
Briefly: LTEA_HepaRG_SLCO1B1: Life Technologies and Expression Analysis (LTEA) Assay for solute carrier (SLCO1B1) using HepaRG (AID 2283530). The method in brief:
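Differentiated human HepaRG cells, plated 48 h, switched to serum-free induction medium and exposed in duplicate for 48 h to 8 half-log concentrations (top 100 uM) in 0.5% DMSO. SLCO1B1 mRNA by TaqMan qRT-PCR, normalized to ACTB/GAPDH/POLR2A.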

Read-out in experiment [8]: Transforming Growth Factor (TGFA), TGFA (gene 7039)
In words: LTEA_HepaRG_TGFA: Life Technologies and Expression Analysis (LTEA) Assay for Transforming Growth Factor (TGFA) using HepaRG (AID 2283532). The method in brief: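 qRT-PCR read-out of TGFA transcript, normalized to three housekeeping genes, fitted bidirectionally against 0.5% DMSO baseline. Human HepaRG cultures received chemicals for 48 h at eight half-log concentrations, top 100 uM.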

Read-out in experiment [9]: Transforming Growth Factor (TGFB1), TGFB1 (gene 7040)
Briefly: LTEA_HepaRG_TGFB1: Life Technologies and Expression Analysis (LTEA) Assay for Transforming Growth Factor (TGFB1) Transporter using HepaRG (AID 2283533). The method in brief:
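Differentiated human HepaRG cells in serum-free induction medium were exposed in duplicate for 48 h to eight concentrations (top 100 uM, half-log steps, 0.5% DMSO). TGFB1 mRNA was quantified by qRT-PCR, normalized to ACTB, GAPDH, POLR2A, and fitted bidirectionally against DMSO.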

Read-out in experiment [10]: sulfotransferase 2A1 (SULT2A1), SULT2A1 (gene 6822)
Briefly: LTEA_HepaRG_SULT2A1: Life Technologies and Expression Analysis (LTEA) Assay for sulfotransferase 2A1 (SULT2A1) using HepaRG (AID 2283531). The method in brief:
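Differentiated human HepaRG cells in serum-free induction medium were exposed for 48 h to eight half-log concentrations (top 100 uM, 0.5% DMSO). SULT2A1 mRNA was measured by qRT-PCR, normalized to ACTB, GAPDH and POLR2A, and fitted bidirectionally against DMSO.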

Calls of active or inactive are those of the source. How the source made its calls: active means hit-call score of the fitted dose curve at least 0.9, where 1 is the maximum; inactive means score below 0.9.

Sequence of Signal transducer and activator of transcription 3 (Homo sapiens) (P40763 whole entry, looked up): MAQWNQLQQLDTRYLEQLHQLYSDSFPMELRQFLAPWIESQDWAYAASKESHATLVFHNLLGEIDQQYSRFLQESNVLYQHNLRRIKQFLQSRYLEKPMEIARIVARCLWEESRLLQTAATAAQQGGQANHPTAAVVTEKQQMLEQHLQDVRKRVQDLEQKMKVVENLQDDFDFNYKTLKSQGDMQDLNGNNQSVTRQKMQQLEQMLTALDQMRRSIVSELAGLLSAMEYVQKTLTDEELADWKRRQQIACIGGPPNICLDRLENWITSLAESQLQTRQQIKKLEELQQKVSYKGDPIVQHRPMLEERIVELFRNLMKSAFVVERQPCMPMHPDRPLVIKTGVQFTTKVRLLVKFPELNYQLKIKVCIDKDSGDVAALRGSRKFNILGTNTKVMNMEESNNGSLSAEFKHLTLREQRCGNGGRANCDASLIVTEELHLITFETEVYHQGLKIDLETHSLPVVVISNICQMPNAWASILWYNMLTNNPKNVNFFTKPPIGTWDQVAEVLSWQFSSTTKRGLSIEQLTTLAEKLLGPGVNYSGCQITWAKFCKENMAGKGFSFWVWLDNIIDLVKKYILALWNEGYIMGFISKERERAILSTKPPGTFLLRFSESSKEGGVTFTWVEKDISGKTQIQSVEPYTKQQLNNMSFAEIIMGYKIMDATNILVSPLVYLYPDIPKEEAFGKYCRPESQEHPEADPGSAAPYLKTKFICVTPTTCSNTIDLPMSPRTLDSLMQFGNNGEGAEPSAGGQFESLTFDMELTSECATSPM
Sequence of Nuclear factor erythroid 2-related factor 2 (Homo sapiens) (Q16236 whole entry, looked up): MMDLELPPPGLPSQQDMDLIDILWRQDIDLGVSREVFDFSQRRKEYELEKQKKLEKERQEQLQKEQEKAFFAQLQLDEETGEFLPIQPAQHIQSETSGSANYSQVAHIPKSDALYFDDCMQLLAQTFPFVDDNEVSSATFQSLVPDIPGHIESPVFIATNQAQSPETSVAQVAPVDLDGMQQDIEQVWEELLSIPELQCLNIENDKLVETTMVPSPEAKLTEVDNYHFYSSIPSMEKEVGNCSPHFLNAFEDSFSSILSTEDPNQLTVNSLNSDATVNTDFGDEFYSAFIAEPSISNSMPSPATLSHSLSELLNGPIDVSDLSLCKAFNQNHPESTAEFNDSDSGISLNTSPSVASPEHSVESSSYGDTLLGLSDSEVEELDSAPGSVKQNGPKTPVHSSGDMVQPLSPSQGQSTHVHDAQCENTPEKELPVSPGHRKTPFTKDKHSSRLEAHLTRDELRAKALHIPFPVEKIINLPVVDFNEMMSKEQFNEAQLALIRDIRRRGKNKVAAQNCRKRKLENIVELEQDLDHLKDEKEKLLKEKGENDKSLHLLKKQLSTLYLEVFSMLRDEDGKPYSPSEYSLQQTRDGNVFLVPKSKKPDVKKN

In the case of `CN(C)C(=O)Nc1ccc(Cl)c(Cl)c1`, the AC50 – broadly, the midpoint of the concentration-response curve, whichever way the signal moves – was 51.5 µM (active) in experiment [1] and 83.3 µM (active) in experiment [4]. In addition, the outcome in experiment [2], in experiment [3], in experiment [5], in experiment [6], in [7] and in [8] was inactive. Besides, the compound was called inactive in experiment [9].
Regarding `CC(=O)[C@H]1CC[C@H]2[C@@H]3CCC4=CC(=O)CC[C@]4(C)[C@H]3CC[C@]12C`, the AC50 in [1] is 38.2 µM (active); in experiment [3], 62.1 µM (active); in experiment [5] it was 88.6 µM (active); in [6], 63.1 µM (active); in experiment [7], 75.2 µM (active); in experiment [8], 33.1 µM (active). In addition, the AC50 in experiment [9] is 91.8 µM (active). Further, in experiment [4], the compound was called inactive.
On to `C=CCOC(Cn1ccnc1)c1ccc(Cl)cc1Cl` (centres undefined), for which the AC50 is 31.3 µM (active) in [1], 50 µM (active) in experiment [3], 21.8 µM (active) in experiment [4] and 35 µM (active) in experiment [7]. Also, the call in experiment [5], in [6] and in experiment [9] was inactive.
Regarding `CCN(CC)C(=O)c1cccc(C)c1`, the call in experiment [1], in experiment [3], in experiment [4], in experiment [5], in experiment [7] and in experiment [9] was inactive. Also, the AC50 in experiment [6] was 4.39 µM (active).
Take `CCOC(=O)NCCOc1ccc(Oc2ccccc2)cc1`: the AC50 in [1] was 84.9 µM (active); in [7] it was 93.4 µM (active); in experiment [8], 78.6 µM (active). The outcome in experiment [3], in experiment [4], in [5], in [6] and in experiment [9] was inactive.
With `CC1(C)C(C=C(Cl)Cl)C1C(=O)OCc1cccc(Oc2ccccc2)c1` (centres undefined), the outcome in [1], in experiment [3], in experiment [4], in [5], in experiment [6] and in [7] was inactive. In addition, the call in experiment [8] and in experiment [9] was inactive.
Consider `CCCCOC(=O)C(C)Oc1ccc(Oc2ccc(C(F)(F)F)cn2)cc1` (centres undefined), for which the result in experiment [1], in experiment [3], in experiment [4], in [5], in experiment [6] and in experiment [7] was inactive. Besides, in experiment [9], the compound was classed as inactive.
For `CCOC(=O)C(C)Oc1ccc(Oc2nc3ccc(Cl)cc3o2)cc1` (centres undefined), the AC50 in experiment [1] is 9.92 µM (active). Besides, the result in experiment [3], in experiment [4], in [5], in experiment [6], in [7] and in [9] was inactive.
Turning to `CCCN(CCC)c1c([N+](=O)[O-])cc(C(F)(F)F)c(N)c1[N+](=O)[O-]`, the AC50 in [1] is 27.2 µM (active); in experiment [9], 50 µM (active). The compound was called inactive in experiment [3], in experiment [4], in experiment [5], in experiment [6], in [7] and in [8].
Consider `CC(C)CCCCCCc1ccc(O)cc1`, for which the compound was called inactive in experiment [1], in experiment [3], in experiment [4], in [5], in experiment [6] and in experiment [7]. The result in experiment [9] was inactive.
As for `CCCOC(=O)c1ccc(C(=O)OCCC)nc1`, the result in experiment [1], in experiment [3], in [4], in [5], in experiment [6] and in experiment [7] was inactive. The compound was called inactive in experiment [8] and in experiment [9].
Regarding `N#CSCSc1nc2ccccc2s1`, the AC50 was 76.7 µM (active) in experiment [1] and 95.8 µM (active) in experiment [7]. Besides, the result in experiment [3], in experiment [4], in [5], in experiment [6] and in experiment [9] was inactive.
As for `CCC(C)OC(=O)N1CCCCC1CCO` (centres undefined), the call in [1], in experiment [3], in experiment [4], in experiment [5], in experiment [6] and in experiment [7] was inactive. Further, in [9], the compound was classed as inactive.
In the case of `COc1c(Cl)ccc(Cl)c1C(=O)O`, the outcome in experiment [1], in experiment [3], in [4], in experiment [5], in experiment [6] and in [7] was inactive. In addition, the call in experiment [9] was inactive.
Regarding `O=C(Nc1ccc([N+](=O)[O-])cc1Cl)c1cc(Cl)ccc1O`, the AC50 was 5.5 µM (active) in experiment [1]; 13.4 µM (active) in experiment [3]; 2.68 µM (active) in experiment [5]; 2.9 µM (active) in experiment [6]; 3.28 µM (active) in experiment [7]; 1.93 µM (active) in experiment [8]. Also, the AC50 in [9] was 3.95 µM (active). Moreover, the compound was classed as inactive in experiment [4].
Turning to `CCCCC(CC)COC(=O)c1ccccc1C(=O)O` (centres undefined), the compound was classed as inactive in experiment [1], in experiment [3], in experiment [4], in experiment [5], in experiment [6] and in experiment [7]. Besides, the result in [9] was inactive.
For the compound `CCNc1nc(N)nc(Cl)n1`, the result in experiment [1], in [3], in experiment [4], in experiment [5], in experiment [6] and in experiment [7] was inactive. Further, the outcome in experiment [9] was inactive.
Regarding `CC(C)(C)[C@@H](O)[C@@H](Cc1ccc(Cl)cc1)n1cncn1`, the compound was called inactive in experiment [1], in experiment [3], in experiment [4], in experiment [5], in [6] and in [9].
Take `Oc1ccc(C(c2ccc(O)cc2)C(Cl)(Cl)Cl)cc1`: the concentration at half-maximal activity (AC50) in experiment [1] was 92.3 µM (active); in [3] it was 82.7 µM (active); in [4], 78.2 µM (active); in [5] it was 80.6 µM (active); in [6] it was 76.8 µM (active); in experiment [9], 87.1 µM (active). Further, the compound was classed as inactive in experiment [7].
Consider `OB(O)O`, for which the compound was called inactive in experiment [1], in experiment [3], in experiment [4], in [5], in [6] and in experiment [7]. In addition, the result in experiment [9] was inactive.
Turning to `CCCCOC(=O)[C@@H](C)Oc1ccc(Oc2ccc(C(F)(F)F)cn2)cc1`, the outcome in experiment [1], in experiment [3], in [4], in experiment [5], in experiment [6] and in experiment [7] was inactive. Moreover, the call in experiment [9] was inactive.
For the compound `O=C(c1ccc(O)cc1O)c1ccc(O)cc1O`, the outcome in [1], in experiment [3], in [4], in [5], in experiment [6] and in experiment [7] was inactive. Moreover, the result in [10] and in experiment [9] was inactive.
On to `COCCO`, for which the call in experiment [1], in experiment [3], in experiment [4], in experiment [5], in experiment [6] and in experiment [7] was inactive. For the same compound, in [9], the compound was called inactive.
On to `CC(=O)S[C@@H]1CC2=CC(=O)CC[C@]2(C)[C@H]2CC[C@@]3(C)[C@@H](CC[C@@]34CCC(=O)O4)[C@H]12`, for which the figures for the AC50 in [1] and in [7] were 55.5 µM (active) and 50.4 µM (active), respectively. Further, the result in [3], in experiment [4], in [5], in [6] and in experiment [9] was inactive.
Take `CCCOC(=O)NCCCN(C)C`: the compound was classed as inactive in [1], in experiment [3], in experiment [4], in [5], in [6] and in experiment [7]. In addition, the compound was called inactive in [9].
Turning to `CCCCC(CC)CN1C(=O)C2C3C=CC(C3)C2C1=O` (centres undefined), the AC50 in [1] was 78.3 µM (active); in experiment [9] it was 78.8 µM (active). The result in experiment [3], in experiment [4], in experiment [5], in experiment [6] and in [7] was inactive.
As for `COC(=O)c1ccc(I)cc1S(=O)(=O)NC(=O)Nc1nc(C)nc(OC)n1`, the compound was classed as inactive in experiment [1], in experiment [3], in [4], in experiment [5], in experiment [7] and in experiment [8]. The compound was called inactive in experiment [9].
Regarding `CCCN(CCC)C(=O)SCC`, the outcome in experiment [1], in [3], in experiment [4], in experiment [5], in experiment [6] and in experiment [7] was inactive. For the same compound, the compound was classed as inactive in experiment [9].

The values are drawn from PubChem BioAssay (EPA / NIEHS).
